We go through 13 compounds from PubChem BioAssay.

Active and inactive are the calls of the source.

A short description of experiment [1]: E. coli DRC41 culture turbidity changes, primary screen, E. coli filamentation inducer project, strain DRC41, OD650, 48 h (AID 1152).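 Also: E. coli MC1000 strain DRC41 lacking acrAB efflux pump and sulA.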 The conditions noted are these: E. coli DRC41 (acrAB sulA), higher = more signal, called active from +8 up or from −8 down.
Experiment [2] in a line: small-molecule binders of probe aLefty1, primary screen, biochemical, small-molecule microarray, 635/667 nm fluorescence (AID 1153).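 Also: score merges spot fluorescence with signal-to-noise ratio from the scanned slide images.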 To be noted: higher = more signal.
The nature of experiment [3]: PSAC antagonists in infected red cells, primary screen, cell-based, P. falciparum Indochina, OD700, 1 h (AID 1154). The conditions noted are these: P. falciparum Indochina infected RBC osmotic lysis, higher = more signal, called active from +8 up or from −8 down.
The nature of experiment [4]: PSAC antagonists in infected red cells, primary screen, cell-based, P. falciparum Indochina, OD700, 2 h (AID 1155).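 Also: lysis reports solute entry through the parasite surface anion channel PSAC; channel blockers reduce lysis of infected cells.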 The conditions noted are these: P. falciparum Indochina infected erythrocytes, osmotic lysis OD700; higher = more signal, called active from +8 up or from −8 down.
A short description of experiment [5]: osmotic lysis modulators in infected erythrocytes, primary screen, PSAC antagonist project, cell-based, P. falciparum Indochina, OD700, 3 h (AID 1156). The conditions noted are these: higher = more signal, called active from +8 up or from −8 down.
Experiment [6] in a line: PSAC antagonists in infected red cells, primary screen, cell-based, P. falciparum Indochina, OD700, 18 h (AID 1157). To be noted: P. falciparum Indochina infected erythrocytes, osmotic lysis OD700, 18 h; higher = more signal, called active from +8 up or from −8 down.
Experiment [7] is described as follows: modulators of S6 phosphorylation in cells, primary screen, cell-based, A549, cytoblot, luminescence, serum-stimulated (AID 1158).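 Also: serum-stimulated A549 lung adenocarcinoma cells; signal is phosphorylated S6 detected by cytoblot immunostaining with HRP secondary.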 To be noted: A549 phospho-S6 cytoblot, 5 h, higher = more signal.
For experiment [8], the target named is NADPH oxidase 2 (Homo sapiens) (UniProt P04839). Kind of experiment: NOX2-dependent H2O2 signal modulators, primary screen, NOX inhibitor project, cell-based, HEK293-NOX2, PMA-stimulated, Amplex Red fluorescence (AID 1159). Also: test concentration not given here. The conditions noted are these: 45 min, higher = more signal, called active from +8 up or from −8 down.
Experiment [9] addresses NADPH oxidase 4 (Homo sapiens) (UniProt Q9NPH5). Nature of the experiment: NOX4-dependent H2O2 signal modulators, primary screen, NOX inhibitor project, cell-based, HEK293-NOX4, tetracycline-induced, Amplex Red fluorescence (AID 1160). To be noted: 45 min, higher = more signal, called active from +8 up or from −8 down.
In experiment [10] the target is NADPH oxidase 5 (Homo sapiens) (UniProt Q96PH1). Nature of the experiment: NOX5-dependent H2O2 signal modulators, primary screen, NOX inhibitor project, cell-based, HEK293-NOX5, Amplex Red fluorescence (AID 1161). To be noted: HEK293-NOX5, ionomycin, 45 min, higher = more signal.
NADPH oxidase 5 (Homo sapiens), sequence (Q96PH1 whole entry, looked up): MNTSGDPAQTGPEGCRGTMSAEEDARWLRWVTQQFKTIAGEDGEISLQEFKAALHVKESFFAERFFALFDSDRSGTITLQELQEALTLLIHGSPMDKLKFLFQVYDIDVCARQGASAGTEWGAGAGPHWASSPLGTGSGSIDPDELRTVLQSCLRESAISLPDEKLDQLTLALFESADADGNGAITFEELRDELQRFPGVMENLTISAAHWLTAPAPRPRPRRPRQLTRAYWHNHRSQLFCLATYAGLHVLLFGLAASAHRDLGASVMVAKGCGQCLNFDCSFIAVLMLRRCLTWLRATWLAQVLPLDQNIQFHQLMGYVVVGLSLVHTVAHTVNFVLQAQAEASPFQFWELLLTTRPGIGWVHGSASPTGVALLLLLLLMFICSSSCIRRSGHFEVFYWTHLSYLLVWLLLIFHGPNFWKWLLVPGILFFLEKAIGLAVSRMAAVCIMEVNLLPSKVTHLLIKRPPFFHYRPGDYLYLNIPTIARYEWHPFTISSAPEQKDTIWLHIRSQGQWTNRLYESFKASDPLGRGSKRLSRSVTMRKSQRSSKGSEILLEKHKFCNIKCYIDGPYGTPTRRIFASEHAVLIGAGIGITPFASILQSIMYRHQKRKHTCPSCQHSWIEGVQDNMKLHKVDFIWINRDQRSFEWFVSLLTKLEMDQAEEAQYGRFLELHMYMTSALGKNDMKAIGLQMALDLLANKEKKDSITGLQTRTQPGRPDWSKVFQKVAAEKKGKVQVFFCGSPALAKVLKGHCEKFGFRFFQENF

NADPH oxidase 2 (Homo sapiens), sequence (P04839 whole entry, looked up): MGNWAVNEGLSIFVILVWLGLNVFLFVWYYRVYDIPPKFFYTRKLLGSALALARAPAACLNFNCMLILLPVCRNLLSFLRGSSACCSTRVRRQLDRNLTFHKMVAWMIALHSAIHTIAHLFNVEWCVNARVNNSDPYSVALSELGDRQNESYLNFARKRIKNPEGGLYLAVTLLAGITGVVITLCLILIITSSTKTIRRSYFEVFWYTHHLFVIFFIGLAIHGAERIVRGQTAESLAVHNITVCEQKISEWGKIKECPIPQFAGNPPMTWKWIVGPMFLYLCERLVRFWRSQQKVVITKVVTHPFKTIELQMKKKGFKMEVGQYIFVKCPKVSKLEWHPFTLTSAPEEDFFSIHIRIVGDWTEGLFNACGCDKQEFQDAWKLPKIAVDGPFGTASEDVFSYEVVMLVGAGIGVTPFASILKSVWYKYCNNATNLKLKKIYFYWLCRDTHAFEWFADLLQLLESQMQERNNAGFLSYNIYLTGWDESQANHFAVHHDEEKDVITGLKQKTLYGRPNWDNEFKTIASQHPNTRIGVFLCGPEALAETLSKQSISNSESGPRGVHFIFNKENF
NADPH oxidase 4 (Homo sapiens), sequence (Q9NPH5 whole entry, looked up): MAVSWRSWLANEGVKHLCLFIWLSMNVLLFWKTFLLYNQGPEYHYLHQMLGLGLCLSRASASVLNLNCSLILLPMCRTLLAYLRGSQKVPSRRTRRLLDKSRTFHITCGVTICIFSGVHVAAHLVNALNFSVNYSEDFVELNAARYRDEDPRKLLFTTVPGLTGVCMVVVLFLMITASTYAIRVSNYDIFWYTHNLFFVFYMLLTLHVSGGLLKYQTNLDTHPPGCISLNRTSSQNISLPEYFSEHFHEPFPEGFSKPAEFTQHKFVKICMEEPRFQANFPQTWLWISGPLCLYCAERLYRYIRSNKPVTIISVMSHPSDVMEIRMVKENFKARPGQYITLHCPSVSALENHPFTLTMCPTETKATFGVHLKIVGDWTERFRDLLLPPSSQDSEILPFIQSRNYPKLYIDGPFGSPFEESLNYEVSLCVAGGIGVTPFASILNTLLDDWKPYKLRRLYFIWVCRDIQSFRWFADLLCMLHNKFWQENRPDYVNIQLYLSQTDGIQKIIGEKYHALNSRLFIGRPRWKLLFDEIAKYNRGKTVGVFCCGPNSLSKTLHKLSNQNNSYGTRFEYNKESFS

As for `CN1C(=O)C2C=CC(C(O)c3ccc(F)cc3)N(N(c3ccccc3)c3ccccc3)C2C1=O` (stereo not given), the z-score was -1.46 (inactive) in [1]; 0.362 (inactive) in experiment [3]; 1.27 (inactive) in [4]; 0.39 (inactive) in experiment [5]; 1.17 (inactive) in experiment [6]; -1.16 in experiment [7]. Further, the results for the z-score in [8], in experiment [9] and in [10] were -0.948 (inactive), -1.82 (inactive) and -1.39, respectively. Moreover, the composite z-score in [2] is -0.483.
Turning to `CO[C@H]1O[C@H](CO)[C@@H](OC(=O)Nc2cccc(F)c2)[C@H](OC(=O)Nc2ccccc2)[C@H]1OC(=O)Nc1ccccc1`, the z-score in [1] was -0.198 (inactive); in experiment [3] it was 4.41 (inactive); in experiment [4], 1.13 (inactive); in experiment [5], -0.711 (inactive); in [6], 0.986 (inactive); in [7], 0.627. Further, the z-score in experiment [8] is -6.46 (inactive); in experiment [9] it was -1.09 (inactive); in experiment [10] it was -2.13. In [2], this compound gave a composite z-score of 0.435.
Regarding `C=C(CCCC)/C(=C/C[C@H](OC(C)=O)c1ccc(OCCO)cc1)c1cnc2ccccc2c1`, the z-score was 0.621 (inactive) in experiment [1]; 22 (active) in experiment [3]; 6 (inactive) in experiment [4]; 1.23 (inactive) in experiment [5]; 1.04 (inactive) in [6]; -0.1 in experiment [7]. Besides, the z-score in [8] is -2.53 (inactive); in experiment [9] it was -0.429 (inactive); in experiment [10], -2.06. This compound displayed a composite z-score in experiment [2] of 0.0999.
Regarding `CC=CC(O)C1C=CC2C(=O)N(C)C(=O)C2N1N(c1ccccc1)c1ccccc1` (stereo not given), the z-score in experiment [1] was -1.3 (inactive); in [3], -0.553 (inactive); in [4], 0.603 (inactive); in experiment [5], -0.461 (inactive); in [6], 1.12 (inactive); in experiment [7], -0.674. For the same compound, the z-score in experiment [8] is -0.633 (inactive); in experiment [9], -0.176 (inactive); in experiment [10] it was -0.111. Further, the composite z-score in experiment [2] was -0.101.
Take `O=C1O[C@@H](c2ccccc2)[C@@H](c2ccccc2)N2[C@@H](c3ccccc3OCCO)[C@]3(C(=O)Nc4ccccc43)[C@@H](C(=O)O)[C@H]12`: the z-score in [1] was -0.749 (inactive); in experiment [3], 0.749 (inactive); in experiment [4] it was 0.745 (inactive); in experiment [5] it was -1.6 (inactive); in [6], 0.761 (inactive); in [7], 0.128. Further, the z-score in [8] is 2.66 (inactive); in experiment [9] it was 0.516 (inactive); in [10], 1.24. In experiment [2], the composite z-score is -0.518.
Consider `C[N+](C)(C)CCCC[C@@H]1NC(=O)[C@H]2C[C@@H](C(=O)NCCCCCCNC(=O)CS)[C@@H](c3ccc(O)cc3)N2C1=O`, for which the z-score in [1] was -0.265 (inactive); in experiment [3], 1.24 (inactive); in experiment [4], 0.193 (inactive); in experiment [5] it was 1.12 (inactive); in [6], 0.0061 (inactive); in [7], -0.409. The figures for the z-score in experiment [8], in [9] and in [10] were 0.518 (inactive), 0.507 (inactive) and 0.936, respectively. The composite z-score in [2] was -0.299.
With `C=CCN(Cc1ccccc1)C(=O)C(c1cccs1)N(C(=O)/C=C\C(=O)O)c1ccc(CCOCCO)cc1` (stereo not given), the z-score in [1] is 1.61 (inactive); in experiment [3], 1.51 (inactive); in [4], -0.707 (inactive); in experiment [5] it was 0.189 (inactive); in experiment [6], -1.04 (inactive); in [7], 1.77. Further, the z-score in experiment [8] was -0.108 (inactive); in experiment [9], -0.821 (inactive); in [10] it was -0.58. The compound further gave a composite z-score in [2] of -0.0538.
On to `CCCCCCc1nc(-c2ccc(-c3ccc(Cl)c(Cl)c3)o2)cc2c1[Si](C(C)C)(C(C)C)O[C@H]2c1ccccc1`, for which the z-score in experiment [1] was 0.321 (inactive); in [3], 0.439 (inactive); in [4], 0.0435 (inactive); in experiment [5], 1.47 (inactive); in experiment [6], 0.333 (inactive); in [7], 0.205. The z-score was -1.24 (inactive) in experiment [8], -1.44 (inactive) in experiment [9] and -1.49 in [10]. In experiment [2], the composite z-score was -0.598.
`C=C[C@H](C)[C@@H](OC(=O)Nc1ccc(SC)cc1)c1ccc(O)c2ccccc12`: the z-score was -0.751 (inactive) in [1]; 27.7 (active) in experiment [3]; 9.84 (active) in experiment [4]; 2.51 (inactive) in experiment [5]; 1.31 (inactive) in experiment [6]; 1.23 in [7]. Moreover, the z-score in experiment [8] was -5.52 (inactive); in experiment [9] it was -1.45 (inactive); in [10] it was 0.894. The composite z-score in experiment [2] amounted to 0.0942.
Turning to `OCC1C=C(/C=C/c2ccccc2)CN1Cc1ccccc1Br` (stereo not given), the z-score in experiment [1] is 0.785 (inactive); in experiment [3] it was 6.56 (inactive); in experiment [4], 0.673 (inactive); in experiment [5] it was 1.17 (inactive); in experiment [6], 0.499 (inactive); in experiment [7], 0.0524. Further, the z-score in experiment [8] is 0.887 (inactive); in experiment [9], -2.84 (inactive); in experiment [10], -0.691. In [2], this compound came in with a composite z-score of 0.457.
For the compound `COCCOC(=O)N1C(=O)[C@@]2(c3ccccc31)[C@H](C(=O)N1CCCCCCC1)[C@H]1C(=O)O[C@H](c3ccccc3)[C@H](c3ccccc3)N1[C@@H]2c1ccc(OCCO)cc1`, the z-score in [1] was -0.448 (inactive); in experiment [3], 8.64 (active); in experiment [4], 1.89 (inactive); in experiment [5], 1.31 (inactive); in [6], 0.976 (inactive); in experiment [7] it was 0.213. Further, the z-score is -0.0367 (inactive) in [8], 0.867 (inactive) in [9] and 1.53 in [10]. For the same compound, the composite z-score in experiment [2] was found to be 3.13.
Consider `CCCNC(=O)[C@@]1(Sc2ccc(C)cc2)CC(=O)N(Cc2ccccc2C(F)(F)F)[C@@H]1c1ccc(CO)cc1I`, for which the z-score in experiment [1] was 0.0676 (inactive); in experiment [3], 5.14 (inactive); in [4], 0.0162 (inactive); in [5] it was 0.378 (inactive); in experiment [6] it was -1.95 (inactive); in [7] it was 2.26. The values for the z-score in [8], in [9] and in experiment [10] were 0.781 (inactive), -2 (inactive) and -0.0781, respectively. Moreover, in experiment [2], the composite z-score amounted to 0.0999.
For `C=CCC(OC(C)=O)[C@@H]1[C@@H](N(Cc2ccc(-c3cccc(C(F)(F)F)c3)o2)C(=O)Cc2ccc(OC)cc2)c2cc(OCCCO)ccc2N1C(=O)c1ccc2ccccc2c1` (stereo not given in full), the z-score in experiment [1] is 0.0395 (inactive); in [3], 1.35 (inactive); in experiment [4], 1.01 (inactive); in experiment [5], 2.68 (inactive); in [6] it was 0.898 (inactive); in experiment [7], 0.388. Further, the z-score is -2.68 (inactive) in [8], -1.99 (inactive) in experiment [9] and -1.9 in experiment [10]. Besides, the composite z-score in [2] turned out to be 0.0191.
